Potency and affinity values are given separately.

The first assay concerns Candida albicans. As to conditions: Concentration 32 ug.mL-1; ASSAY_TEST Inhibition of Fungal Growth; detection method Absorption (OD530).
In general, Inhibition refers to the drop in the measured response relative to a control, in per cent. Take `Cc1ccc(NC(=O)Cn2nc3c(SC4CCCCC4)nccn3c2=O)cc1`: the Inhibition is listed as -2.16%.

On to `O=C(Cn1nc2c(N3CCOCC3)nccn2c1=O)Nc1ccc2c(c1)OCO2`, for which the Inhibition is 1.5%.

Consider `COc1cccc(-n2ccn3c(SCC(=O)Nc4ccc(F)cc4F)nnc3c2=O)c1`, for which the Inhibition turned out to be 4.17%.

On to `Cc1cc(C)c(NC(=O)Cn2nc3c(Sc4ccccc4)nccn3c2=O)c(C)c1`, for which the Inhibition is listed as 5.92%.

In the case of `Cc1oc(-c2ccccc2)nc1CSc1nc2ccccc2n2c(C)nnc12`, the Inhibition stood at 9.66%.

In the case of `COc1cccc(CN(c2cccc(C)c2)S(=O)(=O)c2ccc3nnc(C)n3c2)c1`, the Inhibition was 0.75%.

`Cc1ccc(NC(=O)CSc2nnc3c(=O)n(-c4ccc(C)c(C)c4)ccn23)c(Cl)c1`: the Inhibition was found to be 0.25%.

Take `COc1cccc(-n2ccn3c(SCC(=O)c4ccc(C)cc4)nnc3c2=O)c1`: the Inhibition was found to be 3.43%.

For the molecule `O=C(Cn1nc2c3sc(N4CCCC4)nc3ncn2c1=O)Nc1ccc(F)c(Cl)c1`, the Inhibition was found to be 4.41%.

Regarding `Cc1ccc(-c2ccc3nn(Cc4ccc(N5CCCC5=O)cc4)c(=O)n3n2)cc1`, the Inhibition stood at 1.53%.

Consider `O=C(Cn1nc2c(SC3CCCCC3)nccn2c1=O)Nc1ccc(Br)cc1`, for which the Inhibition is listed as 6.38%.

Consider `Cc1cccc(C)c1NC(=O)CSc1nc2ccccc2n2c(C)nnc12`, for which the Inhibition is listed as 0.67%.

As to `O=C(Cn1nc2c3cc(-c4ccc(F)cc4)nn3ccn2c1=O)N1CCN(c2ccccc2F)CC1`, the Inhibition worked out at 2.96%.

Consider `COc1ccc(NC(=O)Cn2nc3c(N4CCOCC4)nccn3c2=O)cc1Cl`, for which the Inhibition stood at 2.64%.

Consider `Cc1ccc(-n2ccn3c(=O)n(Cc4ccc(F)cc4)nc3c2=O)cc1C`, for which the Inhibition stood at 1.58%.

`COc1cccc(-n2ccn3c(SCC(=O)NCc4ccco4)nnc3c2=O)c1`: the Inhibition is on record as 4.76%.

For `Cc1cc(C)c(NC(=O)Cn2nc3ccc(SCc4ccc(Cl)cc4)nn3c2=O)c(C)c1`, the Inhibition was found to be 6.58%.

For the molecule `COc1ccc(-n2ccn3c(-c4cccc([N+](=O)[O-])c4)nnc3c2=O)cc1`, the Inhibition is on record as 0.19%.

As to `Cc1ccc(Oc2nccn3c(=O)n(CC(=O)Nc4ccccc4Br)nc23)cc1`, the Inhibition was found to be 1.31%.

In the case of `Cc1ccc(NC(=O)Cn2nc3ccc(SC(C)C)nn3c2=O)c(Cl)c1`, the Inhibition is 10.62%.

Turning to `COc1ccccc1N1CCN(C(=O)Cn2nc3ccc(-c4ccc(Cl)cc4)nn3c2=O)CC1`, the Inhibition is listed as -1.54%.

`Cc1cccc(NC(=O)Cn2nc3c(Sc4ccccc4)nccn3c2=O)c1`: the Inhibition is listed as 0.01%.

As to `COc1ccccc1N1CCN(C(=O)Cn2nc3c(Oc4ccc(C)cc4)nccn3c2=O)CC1`, the Inhibition is reported as 1.98%.

For `O=C(CSc1nnc2c(=O)n(-c3ccccc3)ccn12)NCc1ccc(Cl)cc1`, the Inhibition is -0.29%.

The subject of a further assay is Cryptococcus neoformans. The settings on record: Concentration 32 ug.mL-1; ASSAY_TEST Inhibition of Fungal Growth; detection method Resazurin; Absorption (OD600-OD570); plate type 384well; NBS; CORNING #3640.
In the case of `COc1ccc(-c2cc3c4nnc(SCC(=O)Nc5cccc(C#N)c5)n4ccn3n2)cc1`, the Inhibition is recorded as -16.67%.

`COc1ccccc1-n1ccn2c(SCC(=O)Nc3ccc(C)cc3Cl)nnc2c1=O`: the Inhibition is -11.35%.

Turning to `O=S(=O)(c1ccc2nncn2c1)N(Cc1cccc(F)c1)c1ccc(F)c(F)c1`, the Inhibition is -5.3%.

For `Cc1ccc(NC(=O)CSc2nc3ccccc3n3c(C(C)C)nnc23)c(Cl)c1`, the Inhibition is on record as -3.15%.

Consider `Cc1nnc2c(=O)n(CC(=O)Nc3ccc(F)cc3)c3ccccc3n12`, for which the Inhibition is -6.03%.

Regarding `Cc1nnc2c(=O)n(CC(=O)Nc3ccccc3Br)c3ccccc3n12`, the Inhibition is on record as -7.03%.

`Cc1nnc2ccc(S(=O)(=O)N(Cc3cccc(F)c3)c3ccc(F)cc3)cn12`: the Inhibition was -9.68%.

For the molecule `COc1ccc(-c2cc3c4nnc(SCC(=O)N(C)c5ccccc5)n4ccn3n2)cc1`, the Inhibition is -11.25%.

`COc1cccc(Sc2nc3ccccc3n3c(=O)n(CC(=O)N4CCCc5ccccc54)nc23)c1`: the Inhibition was -20.75%.

As for `CCc1ccc(NC(=O)Cn2nc3c(Oc4cccc(OC)c4)nccn3c2=O)cc1`, the Inhibition is on record as -4.27%.

Take `CCOc1ccc(-n2ccn3c(SCC(=O)c4ccc(F)cc4)nnc3c2=O)cc1`: the Inhibition is given as -5.27%.

`CCc1nnc2c(=O)n(CC(=O)Nc3ccc4c(c3)OCCO4)c3ccccc3n12`: the Inhibition is given as -11.52%.

On to `CCCCOc1ccc(-c2cc3c4nnc(SCC(=O)N(CC)c5ccccc5)n4ccn3n2)cc1`, for which the Inhibition is -16.28%.

As for `O=S(=O)(c1ccc2nncn2c1)N(Cc1cc(F)cc(F)c1)c1ccc(F)c(F)c1`, the Inhibition is -12.17%.

Take `O=C(Cn1nc2ccc(-c3ccc(Cl)cc3)nn2c1=O)N1CCN(c2ccc(F)cc2)CC1`: the Inhibition was -8.76%.

As to `Cc1ccc(NC(=O)Cn2nc3c(SC4CCCCC4)nccn3c2=O)cc1`, the Inhibition is recorded as -28.82%.

With `O=C(Cn1nc2c(N3CCOCC3)nccn2c1=O)Nc1ccc2c(c1)OCO2`, the Inhibition is -14.42%.

For the molecule `COc1cccc(-n2ccn3c(SCC(=O)Nc4ccc(F)cc4F)nnc3c2=O)c1`, the Inhibition is -12.76%.

For the molecule `Cc1cc(C)c(NC(=O)Cn2nc3c(Sc4ccccc4)nccn3c2=O)c(C)c1`, the Inhibition is -6.18%.

For `Cc1oc(-c2ccccc2)nc1CSc1nc2ccccc2n2c(C)nnc12`, the Inhibition is -6.62%.

With `COc1cccc(CN(c2cccc(C)c2)S(=O)(=O)c2ccc3nnc(C)n3c2)c1`, the Inhibition was -14.81%.

As to `Cc1ccc(NC(=O)CSc2nnc3c(=O)n(-c4ccc(C)c(C)c4)ccn23)c(Cl)c1`, the Inhibition was -10.04%.

Turning to `COc1cccc(-n2ccn3c(SCC(=O)c4ccc(C)cc4)nnc3c2=O)c1`, the Inhibition is listed as -10.21%.

Consider `O=C(Cn1nc2c3sc(N4CCCC4)nc3ncn2c1=O)Nc1ccc(F)c(Cl)c1`, for which the Inhibition is given as -11.29%.

For the molecule `Cc1ccc(-c2ccc3nn(Cc4ccc(N5CCCC5=O)cc4)c(=O)n3n2)cc1`, the Inhibition was -7.16%.

`O=C(Cn1nc2c(SC3CCCCC3)nccn2c1=O)Nc1ccc(Br)cc1`: the Inhibition is listed as -23.31%.

Take `Cc1cccc(C)c1NC(=O)CSc1nc2ccccc2n2c(C)nnc12`: the Inhibition is reported as -4.49%.

As to `O=C(Cn1nc2c3cc(-c4ccc(F)cc4)nn3ccn2c1=O)N1CCN(c2ccccc2F)CC1`, the Inhibition is -19.92%.

On to `COc1ccc(NC(=O)Cn2nc3c(N4CCOCC4)nccn3c2=O)cc1Cl`, for which the Inhibition is listed as -7.27%.

For the molecule `Cc1ccc(-n2ccn3c(=O)n(Cc4ccc(F)cc4)nc3c2=O)cc1C`, the Inhibition is given as -18.28%.

Turning to `COc1cccc(-n2ccn3c(SCC(=O)NCc4ccco4)nnc3c2=O)c1`, the Inhibition is -13.76%.

Consider `Cc1cc(C)c(NC(=O)Cn2nc3ccc(SCc4ccc(Cl)cc4)nn3c2=O)c(C)c1`, for which the Inhibition is -25.9%.

Turning to `COc1ccc(-n2ccn3c(-c4cccc([N+](=O)[O-])c4)nnc3c2=O)cc1`, the Inhibition is reported as -14.9%.

In the case of `Cc1ccc(Oc2nccn3c(=O)n(CC(=O)Nc4ccccc4Br)nc23)cc1`, the Inhibition was -18.92%.

As to `Cc1ccc(NC(=O)Cn2nc3ccc(SC(C)C)nn3c2=O)c(Cl)c1`, the Inhibition is reported as -1.74%.

On to `COc1ccccc1N1CCN(C(=O)Cn2nc3ccc(-c4ccc(Cl)cc4)nn3c2=O)CC1`, for which the Inhibition is on record as -12.15%.

`Cc1cccc(NC(=O)Cn2nc3c(Sc4ccccc4)nccn3c2=O)c1`: the Inhibition was -4.87%.

Consider `COc1ccccc1N1CCN(C(=O)Cn2nc3c(Oc4ccc(C)cc4)nccn3c2=O)CC1`, for which the Inhibition is listed as -10.45%.

As for `O=C(CSc1nnc2c(=O)n(-c3ccccc3)ccn12)NCc1ccc(Cl)cc1`, the Inhibition is reported as -12.48%.
